From ChEMBL document CHEMBL3988442, “University of Dundee, Small-Polar-MMV Screening Library” (2021)

How the values were obtained:
[1] = biological target: T1, Aspartate--tRNA(Asp/Asn) ligase (Mycobacterium tuberculosis (strain ATCC 25618 / H37Rv)) (UniProt P9WFW3); assay: Assay for Asp RNA synthetase-1 from Mycobacterium tuberculosis; format: functional; parameters: scale not given: direction of the effect not stated beside the values; settings: 30 µM; further: in the data most compounds retested in dose-response had high values
T1 sequence (whole entry): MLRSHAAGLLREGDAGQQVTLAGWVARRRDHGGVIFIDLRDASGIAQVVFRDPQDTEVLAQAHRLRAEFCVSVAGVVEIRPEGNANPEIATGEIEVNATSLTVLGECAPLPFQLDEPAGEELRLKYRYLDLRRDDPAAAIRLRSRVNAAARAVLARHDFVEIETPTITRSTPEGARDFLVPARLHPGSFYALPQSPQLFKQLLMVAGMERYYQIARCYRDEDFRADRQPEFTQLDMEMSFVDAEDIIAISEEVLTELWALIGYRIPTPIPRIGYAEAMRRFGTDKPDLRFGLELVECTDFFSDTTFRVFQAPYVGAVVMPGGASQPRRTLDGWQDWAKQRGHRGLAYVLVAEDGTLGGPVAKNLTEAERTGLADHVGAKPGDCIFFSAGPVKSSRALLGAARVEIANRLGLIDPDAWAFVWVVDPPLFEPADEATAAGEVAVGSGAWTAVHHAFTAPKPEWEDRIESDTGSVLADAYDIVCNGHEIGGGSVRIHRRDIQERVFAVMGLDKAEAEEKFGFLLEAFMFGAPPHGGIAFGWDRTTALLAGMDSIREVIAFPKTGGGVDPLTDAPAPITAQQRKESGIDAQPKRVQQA

[2] = biological target: Shiga toxin 2 (Escherichia coli O157:H7) (UniProt P09385+P09386); assay: E. coli 0.157:H7 Shiga Toxin SOP - stx2 screening assay; format: functional; parameters: scale not given: direction of the effect not stated beside the values; settings: 30 µM

Row | SMILES | Percent Effect [1] [%] | Percent Effect [2] [%]
1 | O=C(C1CC1)N1CCC(c2nc(O)c3c(n2)CCN(C2CCCC2)C3)C1 (configuration not stated) | -2.25 | -11.5
2 | O=C(NCCc1nnc2n1CCC2)NCC1(c2cccc(F)c2)CC1 | -2.55 | 4.87
3 | COc1ccc(C2CC(=O)Oc3cc(C)[nH]c(=O)c32)cc1 (configuration not stated) | 0.232 | -8.78
4 | CCOCCN1CCCC(c2cc(C(N)=O)[nH]n2)C1 (configuration not stated) | -2.28 | -7.08
5 | CCOC(=O)N1CCC(C(=O)c2cc(F)ccc2F)CC1 | 1.26 | 36.2
6 | CCOCC(=O)N1CCC(Oc2ccc(C(F)(F)F)cn2)CC1 | 2.2 | 12.5
7 | CCOc1cc(F)ccc1NS(=O)(=O)c1cc(C)c(C(=O)O)s1 | 1.85 | -9.96
8 | CN(Cc1ccco1)C[C@H]1OC[C@@H]2CCN(Cc3cccs3)C[C@@H]21 | 3.35 | -17.4
9 | CCCNC(=O)CNc1ccc(C(=O)N2CCCCC2C)cc1C (configuration not stated) | 3.79 | 10.6
10 | CC(NC(=O)N(C)Cc1ccc(Cl)s1)c1ccccn1 (configuration not stated) | -2.02 | -6.3
11 | Cn1cccc1C(=O)NCc1cnc2n1CCN(C(=O)N1CCCC1)C2 | -0.495 | -94.8
12 | CCS(=O)(=O)N(C)C1CCN(C(=O)c2cccc(Cl)c2)CC1 | -0.493 | 14.8
13 | CC(C)Oc1ncc(C(=O)N2CCC(NC(=O)C3CC3)CC2)cc1Cl | -4.56 | -46.9
14 | CCc1noc(C(C)N2CCN(Cc3noc(C)n3)CC2)n1 (configuration not stated) | -5.46 | -10.9
15 | CC(C)c1cc(NC(=O)CN2CCc3cncnc3C2)on1 | 2.37 | 5.67
16 | Cc1nnc(NCC2(c3ccc(Cl)cc3Cl)CCOCC2)c(C#N)c1C | 1.93 | -16.4
17 | CCn1ccnc1CN1CCCN(C(=O)c2cc(Cl)c[nH]2)CC1 | -5.23 | -18.9
18 | CCCNCc1cn(C)nc1-c1cccnc1 | -0.663 | -14.7
19 | O=C(NCc1cc[nH]n1)NCC(O)c1ccc(F)cc1F (configuration not stated) | 4.01 | -25
20 | COc1c(CNCc2cccc(Cn3ccnc3)c2)c(C)nn1C | 7.35 | 14.4
21 | Cc1noc(-c2ccc(N3CCCC(C(=O)N4CCSCC4)C3)nc2)n1 (configuration not stated) | -3.39 | 10.1
22 | Cc1cc(N2CCC(CC(N)=O)CC2)nc(-c2ccncc2)n1 | 6.11 | 0.525
23 | c1cc(CNCC2OCCc3cn(CC4CCOCC4)nc32)ccn1 (configuration not stated) | 4.2 | -5.21

Row | SMILES | Percent Effect [1] [%] | Percent Effect [2] [%]
24 | CN(C)C(=O)c1cccc(NC(=O)N(CCO)Cc2ccsc2)c1 | -4.93 | -18.5
25 | CCOc1cc(/C=C/c2ncc(C(=O)O)s2)cc(Cl)c1OC | -1.24 | -0.531
26 | COc1cccc(N2CCN(C(=O)C(O)c3cccc(Cl)c3)CC2=O)c1 (configuration not stated) | 0.569 | -24.2
27 | c1cnc(N2C[C@H]3CCN(c4cccnc4)C[C@H]3C2)nc1 | -2.01 | -9.94
28 | Cn1ccc(NC(=O)Cc2cccc(F)c2)n1 | 3.36 | -9.92
29 | O=C(N1CCC(Nc2cccnn2)CC1)C1(c2ccc(F)cc2)CC1 | 4.44 | -20.3
30 | CCn1ccnc1CN1CCN(C(C)C(=O)N2CCC(C)CC2)CC1 (configuration not stated) | -3.5 | -22.7
31 | Cn1nccc1C1CCN(Cc2csc(-c3ncccn3)n2)CC1 | 5.92 | -10.6
32 | CC(C)c1nc2n(n1)CC(NCc1nnnn1C1CC1)CC2 (configuration not stated) | 1.55 | 8.39
33 | CCN1C(=O)CCCC12CCCN(C(=O)c1cnccn1)C2 (configuration not stated) | 0.865 | -10.9
34 | Cn1cc(CN2CC[C@H]3O[C@H](C(=O)NCc4ccco4)CC[C@H]32)cn1 | 5.47 | -27.7
35 | COc1ccc(CN2CCC3(CC2)CCN(CC(C)C)C3=O)cc1 | -3.87 | 3.87
36 | CC(C)Oc1ncnc2c1CCN(C(=O)c1cccn1C)CC2 | -1.46 | -10.4
37 | O=C(O)c1cc2c(nc1O)CC(c1cccc(Cl)c1)CC2=O (configuration not stated) | 0.494 | -22.1
38 | CCN1CC2(CC1=O)CN(Cc1cccs1)CCN(C(=O)C(C)C)C2 (configuration not stated) | -0.746 | 0.818
39 | O=C(CN1CCc2ccccc21)Nc1ccc(OC(F)F)cc1 | 0.418 | -7.39
40 | CCS(=O)(=O)N1CCCc2ccc(NC(=O)Cc3ccc(F)cc3)cc21 | 3.34 | 7.51
41 | O=C(O)c1csc(S(=O)(=O)Nc2cccc(OC(F)F)c2)c1 | -0.5 | -13.1
42 | CCNC(=O)c1nnn(Cc2ccccc2)c1OC | 0.29 | -14.9
43 | CC(C)NC(=O)N1CCc2ncc(CN3CCOCC3)n2CC1 | 3.1 | 0.463
44 | Cc1cccc(CNCc2c(C)nn(C)c2N2CCOCC2)n1 | 3.77 | -0.864
45 | CN1CCCN(C(=O)NCc2csc(Br)c2)CC1 | 0.175 | 14.5
46 | COCCNc1nc(C2CCCC2)nc2c1CCNCC2 | 2.87 | -36.8
